The structures appear in SMILES notation. Inconclusive results are not listed. Unmarked numbers belong to inactive results. Active and inactive are the calls of the source. Calls come from the whole dose curve; as a rule, active = well fitted curve in the direction sought with a large enough effect in the repeat runs; inconclusive = weak or mixed curves; inactive = no such curve, though single readings can be large; an effect the other way counts as inactive or inconclusive.

The results in this text go back to PubChem BioAssay (Tox21).

Assay [1] is described as follows: A CellTox Green Cytotoxicity Assay to monitor cytotoxicity in HEK293 cells - 40 hour (AID 1224871). Note: nearly all actives have a fitted effect of over 45% in size. Note: potency is the fitted concentration of half-maximal effect. A digest of the protocol: (§1)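 Nonlytic real-time cytotoxicity: HEK293 + CellTox Green reagent plated, 5 h preincubation, pintool compound addition (23 nL in DMSO), 37 C for 40 h, fluorescence measured at successive time points.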
The nature of assay [2]: qHTS RealTime-Glo MT Cell Viability Assay in HEK293 cells - 16 hour (AID 1224872). Note: top concentration of the series differs between compounds; nearly all actives have a fitted effect of over 50% in size. A digest of the protocol:
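Luminescence generated by NanoLuc from substrate produced by living HEK293 cells served as the viability signal. Each value reflects the reading at its stated time point during continuous 40 h compound exposure at 37 C.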

A short description of assay [3]: qHTS RealTime-Glo MT Cell Viability Assay in HepG2 cells - 8 hour (AID 1224873). Note: nearly all actives have a fitted effect of over 55% in size. In short, it runs like this:
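HepG2 cells mixed with RealTime-Glo MT reagents (NanoLuc plus cell-permeant prosubstrate) were seeded at 600 cells/well, incubated 5 h at 37 C/5% CO2, then pinned with compounds in DMSO; nonlytic luminescence tracked viability during 40 h treatment.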
(Quantitative high-throughput screening tests each substance at several concentrations.)

Assay [4] can be described thus: qHTS RealTime-Glo MT Cell Viability Assay in HEK293 cells - 40 hour (AID 1224874). Note: nearly all actives have a fitted effect of over 50% in size. The settings on record: RealTime-Glo luminescence; max response: active compounds read low. In short, it runs like this:
(§2)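 Cells were seeded together with NanoLuc luciferase and a prosubstrate that viable cells reduce to a luciferase substrate. After a 5 h incubation at 37 C/5% CO2, compounds were added and luminescence was measured repeatedly during 40 h of treatment.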

Assay [5] can be described thus: A CellTox Green Cytotoxicity Assay to monitor cytotoxicity in HEK293 cells - 24 hour (AID 1224875). Note: nearly all actives have a fitted effect of over 45% in size. Note: potency is the fitted concentration of half-maximal effect. In short, it runs like this: as §1
Assay [6] is described as follows: A CellTox Green Cytotoxicity Assay to monitor cytotoxicity in HepG2 cells - 16 hour (AID 1224876). Note: nearly all actives have a fitted effect of over 45% in size. A digest of the protocol: (§3)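 Read-out is fluorescence of a cyanine dye excluded from live cells that stains DNA of dead HepG2 cells, with signal proportional to cytotoxicity. Plates were read at 0, 8, 16, 24, 32 and 40 h after compound addition.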
A short description of assay [7]: qHTS RealTime-Glo MT Cell Viability Assay in HepG2 cells - 32 hour (AID 1224877). Note: nearly all actives have a fitted effect of over 55% in size. In short, it runs like this: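 Tox21 10K library screened in qHTS format on HepG2 cells carrying RealTime-Glo reagents. Compounds were added after a 5 h preincubation, and the luminescent signal from continuous culture was measured repeatedly during 40 h treatment.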
A short description of assay [8]: A CellTox Green Cytotoxicity Assay to monitor cytotoxicity in HepG2 cells - 24 hour (AID 1224878). Note: nearly all actives have a fitted effect of over 45% in size. A digest of the protocol:
as §3

A short description of assay [9]: A CellTox Green Cytotoxicity Assay to monitor cytotoxicity in HepG2 cells - 40 hour (AID 1224879). Note: nearly all actives have a fitted effect of over 40% in size. In short, it runs like this:
as §3

The nature of assay [10]: qHTS RealTime-Glo MT Cell Viability Assay in HEK293 cells - 0 hour (AID 1224880). In short, it runs like this: as §2
% is set by controls: 0 for no effect and ±100 for the full control effect.

Turning to `CC(C)CP(=S)(S)CC(C)C`, the Potency entry in [1], in assay [2], in [3], in [5], in assay [6] and in assay [7] was “inactive” in each case. The Potency entry in assay [8] and in [9] was “inactive” throughout. Also, the max response in assay [4] was 3.1%. In [10], the compound was called inactive.

In the case of `COP(N)(=S)Oc1ccccc1C(=O)OC(C)C` (stereo not given), the Potency entry in [1], in assay [2], in assay [3], in [5], in assay [6] and in [7] was “inactive” throughout. Also, the Potency result in assay [8] and in assay [9] was “inactive” throughout. Further, the max response in assay [4] was -8.89%. Besides, the compound was called inactive in assay [10].

As for `O=C1CN=C(c2ccccc2)c2cc([N+](=O)[O-])ccc2N1`, the Potency result in [1], in [2], in assay [3], in [5], in assay [6] and in [7] was “inactive” each time. Also, the Potency result in assay [8] and in assay [9] was “inactive” in each case. The max response in [4] is -17.7%. Further, in assay [10], the outcome was inactive.

With `O=C1OC(c2ccc(O)c(S(=O)(=O)O)c2)(c2ccc(O)c(S(=O)(=O)O)c2)c2c(Br)c(Br)c(Br)c(Br)c21`, the Potency result in [1], in assay [2], in assay [3], in assay [5], in assay [6] and in assay [7] was “inactive” in each case. Moreover, the Potency result in assay [8] and in assay [9] was “inactive” each time. Also, in assay [4], the max response was 11.8%. Also, the compound was called inactive in [10].

For the compound `CC1CCC(=O)O1` (stereo not given), the Potency result in assay [1], in [2], in [3], in assay [5], in [6] and in assay [7] was “inactive” throughout. The Potency entry in assay [8] and in [9] was “inactive” each time. In addition, in assay [4], the max response was -22.6%. In addition, the call in assay [10] was inactive.

For `CC1(C)COP(Oc2ccccc2)OC1`, the Potency entry in assay [1], in [2], in assay [3], in assay [5], in [6] and in assay [7] was “inactive” each time. Moreover, the Potency entry in assay [8] and in [9] was “inactive” each time. In addition, in assay [4], the max response was -1.45%. For the same compound, the call in assay [10] was inactive.

As for `CNC(=O)Oc1ccccc1C1OCCO1`, the Potency entry in assay [1], in assay [2], in [3], in [5], in assay [6] and in assay [7] was “inactive” throughout. Also, the Potency result in assay [8] and in [9] was “inactive” each time. Also, the max response in [4] is -0.764%.

For `CCOC(=O)C(c1c(O)c2ccccc2oc1=O)c1c(O)c2ccccc2oc1=O`, the Potency result in assay [1], in assay [2], in [3], in assay [5], in assay [6] and in assay [7] was “inactive” each time. For the same compound, the Potency result in [8] and in [9] was “inactive” each time. The max response in assay [4] was 4.14%.

In the case of `CN/C(=N\[N+](=O)[O-])NCC1CCOC1` (stereo not given), the Potency result in [1], in assay [2], in [3], in assay [5], in assay [6] and in [7] was “inactive” in each case. Moreover, the Potency result in assay [8] and in assay [9] was “inactive” throughout. Besides, the max response in assay [4] is 4.22%. In assay [10], the compound was classed as inactive.

Consider `CC(C)CC#N`, for which the Potency entry in assay [1], in [2], in assay [3], in [5], in [6] and in assay [7] was “inactive” throughout. Also, the Potency entry in [8] and in [9] was “inactive” each time. Also, the max response in assay [4] is 8.82%. Further, in assay [10], the compound was classed as inactive.

As for `NC(=O)O`, the Potency entry in [1], in assay [2], in assay [3], in assay [5], in assay [6] and in assay [7] was “inactive” throughout. In addition, the Potency result in [8] and in assay [9] was “inactive” each time. Moreover, the max response in [4] is 3.48%. For the same compound, the compound was classed as inactive in assay [10].

As to `C=C(C)[C@@H]1CC=C(C=O)CC1`, the Potency result in [1], in assay [2], in [3], in [5], in assay [6] and in assay [7] was “inactive” throughout. Also, the Potency result in [8] and in assay [9] was “inactive” each time. In addition, the max response in assay [4] is -6.37%.

For `CCCCN(CCCCO)N=O`, the Potency result in assay [1], in assay [2], in assay [3], in assay [5], in [6] and in assay [7] was “inactive” in each case. Further, the Potency entry in assay [8] and in [9] was “inactive” each time. Also, in assay [4], the max response is 3.79%. Also, the outcome in assay [10] was inactive.

For `O=NN1CCCCC1`, the Potency result in assay [1], in assay [2], in assay [3], in assay [5], in assay [6] and in assay [7] was “inactive” in each case. For the same compound, the Potency entry in assay [8] and in assay [9] was “inactive” each time. The max response in assay [4] is 1.37%. In addition, the result in assay [10] was inactive.

In the case of `O=[N+]([O-])c1ccc2c3c(cccc13)CC2`, the Potency result in [1], in assay [2], in assay [3], in [5], in assay [6] and in assay [7] was “inactive” each time. In addition, the Potency result in assay [8] and in assay [9] was “inactive” each time. The max response in [4] was 1.98%. Further, the call in assay [10] was inactive.

Regarding `CCOC(=O)CP(=O)(OCC)OCC`, the Potency entry in [1], in assay [2], in assay [3], in assay [5], in assay [6] and in assay [7] was “inactive” in each case. For the same compound, the Potency result in assay [8] is “inactive”. In addition, the max response in [4] is 0.417%. In addition, in assay [10], the outcome was inactive.

On to `[O]=[Cd]`, for which the Potency entry in assay [1], in [2], in assay [3], in [5], in assay [6] and in [7] was “inactive” each time. The Potency result in [8] is “inactive”. For the same compound, the max response in assay [4] is 15.5%. Also, the outcome in [10] was inactive.

Regarding `CC1=NNC(=O)N(/N=C/c2cccnc2)C1`, the Potency result in assay [1], in assay [2], in [3], in assay [5], in [6] and in [7] was “inactive” throughout. In addition, the Potency result in [8] and in assay [9] was “inactive” throughout. In assay [4], the max response is 3.94%. Moreover, the call in assay [10] was inactive.

For the compound `CCN(CC)C(C)C(=O)c1ccccc1` (stereo not given), the Potency entry in assay [1], in assay [2], in assay [3], in assay [5], in assay [6] and in assay [7] was “inactive” throughout. The Potency entry in assay [8] and in [9] was “inactive” in each case. Moreover, in [4], the max response is 2.31%. For the same compound, the compound was called inactive in [10].

Take `Nc1cnn(-c2ccccc2)c(=O)c1Cl`: the Potency entry in [1], in assay [2], in assay [3], in assay [5], in assay [6] and in assay [7] was “inactive” in each case. Besides, the Potency entry in assay [8] and in [9] was “inactive” in each case. Also, in [4], the max response is 20.5%. In addition, in assay [10], the call was inactive.

As to `COc1ncc(F)c2nc(S(=O)(=O)Nc3c(F)cccc3F)nn12`, the Potency in assay [1] is 13.9 µM (active); in [5] it was 12.4 µM (active). Besides, the Potency result in [2], in assay [3], in [6], in assay [7], in [8] and in [9] was “inactive” throughout. Also, the max response in assay [4] is 6.8%. Further, the compound was called inactive in assay [10].

As to `CC(N)=S`, the Potency result in assay [1], in [2], in assay [3], in assay [5], in [6] and in assay [7] was “inactive” in each case. Also, the Potency result in assay [8] and in assay [9] was “inactive” throughout. For the same compound, the max response in assay [4] was 1.38%. For the same compound, the compound was called inactive in [10].

In the case of `C[N+](C)=CCl`, the Potency entry in [1], in assay [2], in assay [3], in assay [5], in assay [6] and in assay [7] was “inactive” in each case. Also, the Potency result in assay [8] and in assay [9] was “inactive” each time. The max response in [4] is 17.5%. Further, the compound was classed as inactive in assay [10].
